The results in this text go back to PubChem BioAssay (Tox21).

Where “and” joins values, the source holds several entries; their conditions need not be identical. Identical values can stand only once. Records with an inconclusive call do not appear. Calls of active or inactive are those of the source. Unless noted, calls follow the shape of the dose curve; as a rule, active = well fitted curve in the direction sought with a large enough effect in the repeat runs; inconclusive = weak or mixed curves; inactive = no such curve, though single readings can be large; an effect the other way counts as inactive or inconclusive.

The nature of assay [1]: qHTS assay to identify small molecule agonists of the androgen receptor (AR) signaling pathway in the presence of an antagonist - cell viability counter screen (AID 1259379). Also: nearly all actives have a fitted effect of over 25% in size. Also: potency is read from the fitted curve at half-maximal effect. An outline of the steps: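 A CellTiter-Fluor read-out measured viability of MDA-kb2 reporter cells (MMTV promoter with AR and GR response elements). Treatment: nilutamide 3.0uM final with compounds at 15 concentrations, 16 hr, 37C, 0% CO2.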
For orientation: In qHTS, concentration-response curves come from the screen itself.

The nature of assay [2]: qHTS assay to identify small molecule agonists of the estrogen receptor beta (ER-beta) signaling pathway - cell viability counter screen (AID 1259380). Also: nearly all actives have a fitted effect of over 30% in size. Also: potency is read from the fitted curve at half-maximal effect. An outline of the steps: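 Cells used were ER-beta-UAS-bla HEK293T in medium with 2% charcoal-stripped FBS. They were treated for 16 hr at 37C. Viability came from CellTiter-Glo luminescence.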
Assay [3] in a line: qHTS assay to identify small molecule antagonists of the estrogen receptor beta (ER-beta) signaling pathway - cell viability counter screen (AID 1259382). Also: nearly all actives have a fitted effect of over 55% in size. Also: potency is read from the fitted curve at half-maximal effect. The method in brief: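 Agonist-stimulated (1nM E2) ER-beta-UAS-bla HEK293T cells are incubated with library compounds for 16 hr at 37C. Cell viability is then assessed in the reporter-assay wells by adding CellTiter-Glo and reading luminescence after 30 min.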

The nature of assay [4]: qHTS assay to identify small molecule agonists or antagonists of the thyroid stimulating hormone receptor (TSHR) signaling pathway - wild type cell line counter screen (AID 1259384; calls by dose curve). The method in brief: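 Wild-type Hek293 cells, 800/well, 18 h at 37C, then compound with Ro20-1724 for 30 min RT. cAMP by HTRF (cAMP-d2/anti-cAMP cryptate), 1 h RT, fluorescence read. 15 concentrations, triplicates.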

Assay [5] concerns the target Thyrotropin receptor (Homo sapiens) (UniProt P16473). Briefly: qHTS assay to identify small molecule antagonists of the thyroid stimulating hormone receptor (TSHR) signaling pathway (AID 1259385; calls by dose curve; also: nearly all actives have a fitted effect of over 20% in size). The method in brief: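 TSHR-HEK293 cells (800/well) plated 18 h, then compounds with Ro20-1724 and TSH at 1.5 ng/mL final, 30 min at room temperature. cAMP quantified by HTRF (cAMP-d2/anti-cAMP-cryptate, 1 h); 15 concentrations in triplicate.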

Assay [6] is described as follows: qHTS assay to identify small molecule agonists of the estrogen receptor alpha (ER-alpha) signaling pathway in the presence of an antagonist - cell viability counter screen (AID 1259386).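 Also: cells exposed to compounds for 22 h at 37 °C before the viability read; nearly all actives have a fitted effect of over 30% in size.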 Also: potency is read from the fitted curve at half-maximal effect. An outline of the steps:
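ICI-182,780 at 10.0nM final accompanies the compound titration (15 concentrations, 22hr, 37C) on VM7Luc4E2 cells. The CellTiter-Fluor fluorescence readout runs in the same wells as the luciferase assay.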

In assay [7] the target is Progesterone receptor (Homo sapiens) (UniProt P06401). The experiment in a line: qHTS assay to identify small molecule agonists of the progesterone receptor (PR) signaling pathway (AID 1346784; calls by dose curve; also: nearly all actives have a fitted effect of over 30% in size). An outline of the steps: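 Compounds were tested for PR agonism in HEK 293T cells bearing a beta-lactamase gene under UAS control. Treatment lasted 16 hr at 37C; signal came from fluorescence of a FRET substrate.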
Chain of Progesterone receptor (Homo sapiens) (P06401 whole entry, looked up): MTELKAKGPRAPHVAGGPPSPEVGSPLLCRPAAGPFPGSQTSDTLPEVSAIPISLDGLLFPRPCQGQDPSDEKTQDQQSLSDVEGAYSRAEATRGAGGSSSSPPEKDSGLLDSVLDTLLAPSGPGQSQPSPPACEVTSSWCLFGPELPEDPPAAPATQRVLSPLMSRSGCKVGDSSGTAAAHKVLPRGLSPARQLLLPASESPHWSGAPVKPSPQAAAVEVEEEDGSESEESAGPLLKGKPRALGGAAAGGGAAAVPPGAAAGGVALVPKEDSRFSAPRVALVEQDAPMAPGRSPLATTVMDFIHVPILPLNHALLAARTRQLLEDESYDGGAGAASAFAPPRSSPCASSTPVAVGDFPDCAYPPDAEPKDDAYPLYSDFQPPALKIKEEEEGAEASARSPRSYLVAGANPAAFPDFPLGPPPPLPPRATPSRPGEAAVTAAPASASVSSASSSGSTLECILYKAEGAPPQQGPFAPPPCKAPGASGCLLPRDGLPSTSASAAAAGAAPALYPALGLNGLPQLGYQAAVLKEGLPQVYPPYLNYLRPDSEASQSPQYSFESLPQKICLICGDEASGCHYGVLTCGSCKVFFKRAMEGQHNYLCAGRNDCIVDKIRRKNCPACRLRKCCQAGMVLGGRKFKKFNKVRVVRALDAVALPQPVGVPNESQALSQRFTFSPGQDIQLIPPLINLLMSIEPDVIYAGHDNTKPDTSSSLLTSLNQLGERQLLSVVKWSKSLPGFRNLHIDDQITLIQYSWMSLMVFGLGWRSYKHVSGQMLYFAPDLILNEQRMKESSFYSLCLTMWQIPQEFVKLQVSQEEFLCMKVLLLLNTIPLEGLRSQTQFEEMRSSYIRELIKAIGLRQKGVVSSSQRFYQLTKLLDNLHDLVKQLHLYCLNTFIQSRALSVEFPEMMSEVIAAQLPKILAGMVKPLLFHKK

Assay [8] has the same target. The experiment in a line: qHTS assay to identify small molecule antagonists of the progesterone receptor (PR) signaling pathway (AID 1346795; active = well fitted inhibition curve with a large enough effect in the signal ratio in the repeat runs, not every such curve was filed as active; the % refers to the signal ratio). The method in brief: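 In HEK293T cells bearing the PR-UAS-bla reporter, compound effects on promegestone-driven (1 nM) beta-lactamase expression are assessed after 16 hr using a fluorescent FRET substrate incubated 2 hr at room temperature.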

Assay [9] in a line: qHTS assay to identify small molecule antagonists of the progesterone receptor (PR) signaling pathway - cell viability counter screen (AID 1346798). Also: nearly all actives have a fitted effect of over 50% in size. Also: potency is read from the fitted curve at half-maximal effect. The method in brief:
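Following a 4 hr attachment, PR-UAS-bla HEK293T cells in charcoal-stripped FBS medium were exposed to compounds with R5020 for 16 hr; CellTiter-Glo was added and luminescence read after 30 min at room temperature.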

Assay [10] in a line: qHTS assay to identify small molecule agonists of the progesterone receptor (PR) signaling pathway - cell viability counter screen (AID 1346799; calls by dose curve; also: nearly all actives have a fitted effect of over 45% in size; also: potency is read from the fitted curve at half-maximal effect). An outline of the steps: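 Here, 3,000 PR-UAS-bla HEK293T cells per well were treated with compounds for 16 hr after a 6 hr preincubation at 37C and 5% CO2; cell viability is the CellTiter-Glo luminescence signal.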
Assay [11] can be described thus: qHTS assay to identify small molecule agonists of the TGF-beta/Smad signaling pathway - cell viability counter screen (AID 1346829). Also: nearly all actives have a fitted effect of over 45% in size. Also: potency is read from the fitted curve at half-maximal effect. An outline of the steps: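 Tox21 qHTS format: SBE-bla HEK 293T cells treated with DMSO-dissolved compounds for 5 hr; CellTiter-Glo luminescence after 30 min at room temperature.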
A short description of assay [12]: qHTS assay to identify small molecule agonists of the TGF-beta/Smad signaling pathway (AID 1346859; active = well fitted activation curve with a large enough effect in the signal ratio in the repeat runs, not every such curve was filed as active; the % refers to the signal ratio; also: series mostly up to about 77 µM). An outline of the steps:
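Each well held 4,000 SBE-bla HEK 293T cells incubated overnight before compound addition; 5 hr later the cleavable FRET substrate went on for 2 hr at room temperature, and fluorescence was read at two emissions.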

A short description of assay [13]: Human pregnane X receptor (PXR) small molecule agonists, qHTS cell viability counter screen (AID 1346977). Also: nearly all actives have a fitted effect of over 50% in size. Also: potency is read from the fitted curve at half-maximal effect. The method in brief: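 Tox21 qHTS format; PXR-Luc HepG2, 2,000/well, charcoal-stripped FBS 5%. Cpd exposure 24hr. Read: CellTiter-Fluor fluorescence, multiplexed with luciferase.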
The target of assay [14] is Androgen receptor (Homo sapiens) (UniProt P10275). The experiment in a line: qHTS assay to identify small molecule agonists of the androgen receptor (AR) signaling pathway in the presence of an antagonist (AID 1259381; calls by dose curve; also: nearly all actives have a fitted effect of over 15% in size). The method in brief: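 Using human MDA-kb2 cells with an MMTV promoter–luciferase construct (AR and GR response elements), agonist activity is scored under 3.0uM nilutamide (final) co-treatment; 16hr incubation, 37C, luminescence readout via ONE-Glo.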
Chain of Androgen receptor (Homo sapiens) (P10275 whole entry, looked up): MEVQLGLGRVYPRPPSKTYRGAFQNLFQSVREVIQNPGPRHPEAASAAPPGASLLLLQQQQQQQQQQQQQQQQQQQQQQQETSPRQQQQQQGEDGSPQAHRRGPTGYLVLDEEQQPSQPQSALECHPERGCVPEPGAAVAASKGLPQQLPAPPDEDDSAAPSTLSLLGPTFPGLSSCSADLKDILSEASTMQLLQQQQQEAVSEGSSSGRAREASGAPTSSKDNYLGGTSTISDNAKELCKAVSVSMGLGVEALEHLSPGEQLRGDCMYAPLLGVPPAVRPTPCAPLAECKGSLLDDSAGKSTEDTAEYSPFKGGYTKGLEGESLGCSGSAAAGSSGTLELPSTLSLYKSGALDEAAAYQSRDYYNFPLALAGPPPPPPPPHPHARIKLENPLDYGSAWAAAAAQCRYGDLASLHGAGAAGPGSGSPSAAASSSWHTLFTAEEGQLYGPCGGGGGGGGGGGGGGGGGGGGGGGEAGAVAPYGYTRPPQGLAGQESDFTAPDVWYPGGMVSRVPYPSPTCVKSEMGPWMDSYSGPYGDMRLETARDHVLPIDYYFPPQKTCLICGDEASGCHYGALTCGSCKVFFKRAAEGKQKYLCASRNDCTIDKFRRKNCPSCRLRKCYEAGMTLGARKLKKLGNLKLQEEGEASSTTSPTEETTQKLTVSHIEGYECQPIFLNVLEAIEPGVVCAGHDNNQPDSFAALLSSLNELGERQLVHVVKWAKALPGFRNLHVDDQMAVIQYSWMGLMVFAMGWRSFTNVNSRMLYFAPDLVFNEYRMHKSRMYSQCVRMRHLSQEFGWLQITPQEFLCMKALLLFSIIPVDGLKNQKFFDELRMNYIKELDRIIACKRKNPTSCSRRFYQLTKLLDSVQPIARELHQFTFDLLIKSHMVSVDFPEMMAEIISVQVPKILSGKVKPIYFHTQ

The target of assay [15] is Estrogen receptor (Homo sapiens) (UniProt P03372). Briefly: qHTS assay to identify small molecule agonists of the estrogen receptor alpha (ER-alpha) signaling pathway in the presence of an antagonist (AID 1259383; calls by dose curve; also: top concentration of the series differs between compounds; nearly all actives have a fitted effect of over 15% in size). An outline of the steps:
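Using VM7Luc4E2 cells seeded 24hr before treatment, antagonist ICI-182,780 (10.0nM final) was added, followed by compounds at 15 concentrations. Plates incubated 22hr; ONE-Glo luminescence quantified reporter activity.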

The nature of assay [16]: qHTS assay to identify small molecule antagonists of the TGF-beta/Smad signaling pathway - cell viability counter screen (AID 1346824). Also: nearly all actives have a fitted effect of over 50% in size. An outline of the steps: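 SBE-bla HEK 293T cells, incubated overnight, then compound plus 0.25 ng/mL TGF-beta1 (stock added) for 5 hr at 37 C. Viability was read in the same wells by CellTiter-Glo luminescence after 30 min at room temperature.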

For assay [17], the target named is Thyrotropin-releasing hormone receptor (Homo sapiens) (UniProt P34981). Briefly: qHTS assay to identify small molecule antagonists of the thyrotropin-releasing hormone receptor (TRHR) signaling pathway (AID 1346877; active = well fitted inhibition curve with a large enough effect in the repeat runs, not every such curve was filed as active; also: series mostly up to about 51 µM). The method in brief:
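Screening used HEK293 cells engineered with TRHR, with a brief 5 min room-temperature compound exposure preceding addition of TRH to 1 nM. The read-out was kinetic calcium-dye fluorescence, concentration-response from 15 doses in triplicate.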

The target is the same in assay [18]. The experiment in a line: qHTS assay to identify small molecule agonists of the thyrotropin-releasing hormone receptor (TRHR) signaling pathway (AID 1346891; calls by dose curve; also: series mostly up to about 58 µM). An outline of the steps: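 Screening of agonists relied on calcium signalling in HEK293 cells expressing human TRHR: dye loading 2 h at 37 °C preceded compound addition and a 3-min fluorescence time course.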

Chain of Thyrotropin-releasing hormone receptor (Homo sapiens) (P34981 whole entry, looked up): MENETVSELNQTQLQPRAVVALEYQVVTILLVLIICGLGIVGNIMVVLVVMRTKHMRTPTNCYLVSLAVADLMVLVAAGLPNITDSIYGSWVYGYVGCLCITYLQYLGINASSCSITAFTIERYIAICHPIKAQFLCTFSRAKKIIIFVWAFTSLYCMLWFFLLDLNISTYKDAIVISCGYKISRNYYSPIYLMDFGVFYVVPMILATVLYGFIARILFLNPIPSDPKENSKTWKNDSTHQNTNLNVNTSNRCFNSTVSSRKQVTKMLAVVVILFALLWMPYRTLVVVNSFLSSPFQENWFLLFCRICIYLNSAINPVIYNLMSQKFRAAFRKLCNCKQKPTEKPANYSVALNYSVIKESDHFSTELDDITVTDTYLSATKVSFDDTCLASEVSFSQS
Chain of Thyrotropin receptor (Homo sapiens) (P16473 whole entry, looked up): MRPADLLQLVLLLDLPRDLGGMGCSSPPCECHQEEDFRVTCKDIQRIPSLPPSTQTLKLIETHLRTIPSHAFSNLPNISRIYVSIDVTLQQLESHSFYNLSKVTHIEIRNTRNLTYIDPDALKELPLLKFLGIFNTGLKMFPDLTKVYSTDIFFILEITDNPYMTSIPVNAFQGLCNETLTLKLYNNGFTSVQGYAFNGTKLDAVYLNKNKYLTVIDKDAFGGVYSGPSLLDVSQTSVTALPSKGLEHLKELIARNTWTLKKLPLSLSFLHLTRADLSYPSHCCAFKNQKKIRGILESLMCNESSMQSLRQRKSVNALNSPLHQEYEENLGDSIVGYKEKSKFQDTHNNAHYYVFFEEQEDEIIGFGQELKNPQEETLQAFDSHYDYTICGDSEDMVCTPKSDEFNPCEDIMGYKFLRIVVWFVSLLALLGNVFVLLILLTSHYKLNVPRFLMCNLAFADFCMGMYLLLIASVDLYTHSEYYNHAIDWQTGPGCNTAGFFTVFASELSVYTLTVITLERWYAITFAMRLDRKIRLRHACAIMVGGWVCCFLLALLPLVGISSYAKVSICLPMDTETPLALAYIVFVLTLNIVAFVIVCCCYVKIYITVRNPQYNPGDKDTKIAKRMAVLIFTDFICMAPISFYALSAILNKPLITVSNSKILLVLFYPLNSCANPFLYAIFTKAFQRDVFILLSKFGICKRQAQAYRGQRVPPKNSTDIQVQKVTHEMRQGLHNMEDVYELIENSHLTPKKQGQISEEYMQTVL
Chain of Estrogen receptor (Homo sapiens) (P03372 whole entry, looked up): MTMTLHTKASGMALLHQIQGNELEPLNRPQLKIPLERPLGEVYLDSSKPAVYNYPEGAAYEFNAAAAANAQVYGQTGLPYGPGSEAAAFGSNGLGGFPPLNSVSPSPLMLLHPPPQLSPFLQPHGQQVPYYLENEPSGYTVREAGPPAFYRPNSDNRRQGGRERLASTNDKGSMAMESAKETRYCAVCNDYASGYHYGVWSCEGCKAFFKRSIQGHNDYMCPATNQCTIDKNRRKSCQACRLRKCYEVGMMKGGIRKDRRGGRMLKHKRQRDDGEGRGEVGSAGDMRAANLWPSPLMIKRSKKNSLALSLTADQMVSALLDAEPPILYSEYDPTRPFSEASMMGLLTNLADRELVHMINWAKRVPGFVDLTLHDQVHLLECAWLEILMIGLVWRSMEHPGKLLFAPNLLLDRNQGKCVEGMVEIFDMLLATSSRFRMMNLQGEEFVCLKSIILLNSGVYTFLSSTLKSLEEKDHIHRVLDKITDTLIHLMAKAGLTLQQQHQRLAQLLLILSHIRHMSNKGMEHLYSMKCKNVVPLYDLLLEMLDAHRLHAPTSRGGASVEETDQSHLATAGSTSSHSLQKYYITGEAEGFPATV

`CC1(C)S[C@@H]2[C@H](NC(=O)[C@H](N)c3ccccc3)C(=O)N2[C@H]1C(=O)O`: the Potency entry in [1], in assay [2], in [3], in [4], in [5] and in assay [6] was “inactive” in each case. In addition, the Potency entry in [7], in assay [8], in assay [9], in assay [10], in assay [11] and in [13] was “inactive” each time. In assay [12], the molecule was called inactive.
Regarding `COc1cccc(O)c1O`, in [2], the Potency is 56.6 µM (active). For the same molecule, the Potency result in [14], in [3], in [15], in assay [7], in [8] and in [9] was “inactive” throughout. Moreover, the Potency entry in assay [10], in assay [16], in assay [11], in [17] and in assay [18] was “inactive” each time. Besides, the call in assay [12] was inactive.
On to `O=C(Nc1ncc([N+](=O)[O-])s1)c1cccs1`, for which the Potency in assay [1] is 26.6 µM (active); in assay [6] it was 26.6 µM (active); in assay [11] it was 15.1 µM (active); in assay [13], 23.7 µM (active). Moreover, the Potency result in [14], in assay [4], in assay [5], in assay [7], in assay [9] and in assay [10] was “inactive” each time. Moreover, the Potency result in assay [17] and in assay [18] was “inactive” each time. The call in assay [12] was inactive.
For `CC(O)(P(=O)(O)O)P(=O)(O)O`, the Potency result in [1], in [2], in assay [3], in assay [4], in [5] and in [6] was “inactive” each time. In addition, the Potency entry in assay [9], in assay [10], in assay [11], in assay [17], in [18] and in [13] was “inactive” in each case. In assay [12], the call was inactive.
`O=C1O[C@H]([C@@H](O)CO)C(O)=C1O`: the Potency entry in assay [1], in assay [2], in [3], in assay [4], in assay [5] and in [6] was “inactive” throughout. The Potency entry in assay [7], in [8], in [9], in assay [10], in [11] and in assay [13] was “inactive” throughout. For the same molecule, in assay [12], the outcome was inactive.
`CC(C)c1c(C(=O)Nc2ccccc2)c(-c2ccccc2)c(-c2ccc(F)cc2)n1CC[C@@H](O)C[C@@H](O)CC(=O)O`: the Potency result in assay [1], in assay [4], in [5], in assay [6], in [11] and in [17] was “inactive” each time. The Potency entry in [18] and in assay [13] was “inactive” in each case. The Potency in assay [2] is 11.7 µM (active) and 25.5 µM (active); in assay [3] it was 13.2 µM (active) and 32.1 µM (active); in assay [9], 6.41 µM (active); in assay [10] it was 1.48 µM (active) and 227 nM (active) and 2.11 µM (active). Also, the molecule was classed as inactive in assay [12].
In the case of `CCCC[P+](CCCC)(CCCC)CCCC`, the Potency in [1] is 60.9 µM (active) and 62.3 µM (active) and 61.1 µM (active). The Potency entry in [3], in assay [4], in [5], in assay [6], in assay [7] and in assay [8] was “inactive” throughout. The Potency entry in assay [9], in [10], in assay [11] and in assay [13] was “inactive” throughout.
